# Data published in PubChem BioAssay (NCATS).
# Inconclusive results are not listed. Entries that show only a call come without a potency. The source made the active and inactive calls. Calls follow the shape of the dose curve; as a rule, active = well fitted cell-killing curve with a large enough effect; inconclusive = small, poorly fitted or top-dose-only effect; inactive = no such curve, though single readings can be large or run the other way.
# Experiment: qHTS of pediatric cancer cell lines to identify multiple opportunities for drug repurposing: Primary screen for SJ-GBM2 cells (AID 1347091)
# Conditions: SJ-GBM2 viability, CellTiter-Glo luminescence, 48 h; series mostly up to 46 µM
# Excerpt: Drug repurposing or repositioning has been offered as a strategy for drug development in oncology programs. This approach has special potential for childhood cancers and other rare or orphan diseases, where the expected return on new drug development has been a disincentive to pharmaceuticals.
# In this project we exploit the poly-pharmacology of drugs to discover new indications via phenotypic screening of a panel of 19 well-characterized cell lines derived from solid tumors seen in children and adolescents. The goal is to identify approved drugs with previously unrecognized anticancer properties that has the potential to reveal new mechanisms and biological processes involved in carcinogenesis or drug resistance. We employed a titration-based paradigm (quantitative high-throughput screening or qHTS), where all compounds were tested at multiple concentrations for their effect on cell viability. Concentration-response curves (CRCs) were derived directly from the primary screen, and both potency and efficacy values were used to identify compounds with robust bioactivity profiles. We screened the NIH Chemical Genomics Center (NCGC) Pharmaceutical Collection (NPC) and Mechanism Interrogation Plate (MIPE) small molecule collections of approved and investigational compounds against these cell lines; and measured metabolically active cells after 48 hours of compound treatment as a proxy for cell viability.
# Assay Submitter: Nathalia J. Martinez, National Center for Advancing Translational Sciences, National Institutes of Health, Rockville, MD, USA; email: natalia.martinez@nih.gov
# [1] Shen, M et al. Quantitative high-throughput phenotypic screening of pediatric cancer cell lines identifies multiple opportunities for drug repurposing. Oncotarget 2017 Dec 19;9(4):4758-4772. PMID 29435139.
# The cells were obtained from University of North Carolina (UNC), Pediatric Preclinical Testing Program (PPT), and Coriell Institute (CI).
# qHTS cell viability assay:
# Cells were assayed in growth media at a density of 500-1,000 cells/well. Five microliters of cells were dispensed into 1,536-well, white, solid-bottom, TC-treated plates (Greiner Bio One) using a multidrop dispenser and incubated at 37 degrees C, 5% CO2, under a humidified atmosphere for 5 hours. Twenty-three nanoliters of compounds and controls (neutral control DMSO or positive control bortezomib at final concentration of 2.3 µM) were subsequently transferred by Kalypsys pintool. For primary screens, the MIPE collection was tested at 11-point dilutions (final concentrations range from 0.78 nM to 46 µM) and the NPC collection at 8-point dilutions (final concentrations range from 0.59 nM to 46 µM). Compounds tested in follow-up screens were assayed at 11-point dilutions. Cells were incubated for 48 hours, followed by addition of 3 uL of CellTiter-Glo (Promega). After a 15 min incubation at room temperature, samples were analyzed for luminescence intensity using a ViewLux High-throughput CCD imager equipped with clear filters.
# Potency is read from the fitted curve at half-maximal effect.
Structure (SMILES),Potency,"activity change, negative = cytotoxic"
CN1CCC(Nc2ncc3ncnc(Nc4ccc(F)c(Cl)c4)c3n2)CC1,inactive,
O=[N+]([O-])c1nccn1CO[C@@H](CO)[C@H](O)CO,inactive,
CCCCC(CC)CNC(=O)CC(C)OC(=O)CCC(=O)O (stereo not given),inactive,
COC(=O)CCCCC(CCSS/C(CCO)=C(\C)N(C=O)Cc1cnc(C)nc1N)SC(C)=O (stereo not given),inactive,
CCC[C@H](N[C@@H](C)C(=O)N1[C@H](C(=O)O)C[C@@H]2CCCC[C@@H]21)C(=O)OCC,inactive,
O=C1CC[C@H](C(=O)N2CCCCC2)N1,inactive,
Nc1ccc(O)cc1,inactive,
C1=CC2C3C=CC(C3)C2C1 (stereo not given),inactive,
CCOC(=O)N1CCC(n2c(=O)[nH]c3cc(Cl)ccc32)CC1,inactive,
Cc1cc2nc3ccc(=[N+](C)C)cc-3sc2cc1N,21.1 µM (active),
Nc1ncnc2nc[nH]c12,inactive,
Cc1ccc(-c2ccccc2C#N)cc1,inactive,
CC(=O)OCC(=O)[C@@]1(O)CCC2C3CCC4=CC(=O)CC[C@]4(C)C3[C@@H](O)C[C@@]21C (stereo not given in full),inactive,
COC(=O)c1cc(Cl)ccc1NS(=O)(=O)C(F)(F)F,inactive,
Cc1cc(OCCOCC[N+](C)(C)Cc2ccccc2)ccc1C(C)(C)CC(C)(C)C,21.1 µM (active),
CC1CC(=O)NN=C1c1ccc(NCC(C)(C)NCC(O)COc2cc(Cl)ccc2C#N)cc1 (stereo not given),inactive,
CN1C(=O)c2ccccc2C1=O,inactive,
CCC1=C[C@@H]2CN(C1)Cc1c([nH]c3ccccc13)[C@@](C(=O)OC)(c1cc3c(cc1OC)N(C)[C@H]1[C@@](O)(C(=O)OC)[C@H](OC(C)=O)[C@]4(CC)C=CCN5CC[C@]31[C@@H]54)C2,0.0084 µM (active),
O=C1CC(c2ccc(Cl)cc2)CC(=O)N1,inactive,
C[C@H](N)C(=O)N[C@@H](C)C(=O)NC1[C@H]2CN(c3nc4c(cc3F)c(=O)c(C(=O)O)cn4-c3ccc(F)cc3F)C[C@@H]12 (stereo not given in full),inactive,

Structure (SMILES),Potency,"activity change, negative = cytotoxic"
CC(C)OP(=O)(CP(=O)(OC(C)C)OC(C)C)OC(C)C,inactive,
O=C(O)C(=O)Nc1cccc(-c2nn[nH]n2)c1,inactive,
CC1CN(c2cc3c(cc2F)c(=O)c(C(=O)O)cn3-c2ccc(F)cc2F)CCN1 (stereo not given),,78.3% [at 4.84 µM] (inactive)
C#CC(C)(CC)OC(=O)c1ccccc1C(=O)O (stereo not given),inactive,
CC(=O)OCC[N+](C)(C)C,inactive,
Nc1ccc([N+](=O)[O-])c(C(F)(F)F)c1,inactive,
CCN(CC)CC(=O)OCC(=O)[C@@]1(O)CC[C@H]2[C@@H]3CCC4=CC(=O)CC[C@]4(C)[C@H]3[C@@H](O)C[C@@]21C,inactive,
CC(C)OC(=O)c1cc2c(OCC(O)CNC(C)(C)C)cccc2[nH]1 (stereo not given),inactive,
CC1(C)OC(=O)Nc2ccc(Br)cc21,inactive,
CCCCCOc1ccccc1/C(=C\SC)n1ccnc1,inactive,
CC(C)Cc1ccc(C(C)C(=O)OCc2ccccn2)cc1 (stereo not given),inactive,
CCOc1ncc(F)c(=O)[nH]1,inactive,
COCCc1ccc(OCC2CO2)cc1 (stereo not given),inactive,
CCCCC(O)/C=C(C)/C=C/C=C/C(=O)N1CCCC1=O (stereo not given),inactive,
OC(CCCN1CCCCC1)(c1ccccc1)c1ccccc1,inactive,
COC(=O)/C=C\C(=O)OC,inactive,
CC(C)(c1ccc(O)cc1)c1ccc(O)cc1,inactive,
N#CSCC(=O)O,inactive,
CC(C)C[C@@H]1[C@H](c2ccccc2)OC(=O)N1CCCN1CCCCCC1,inactive,
O=C(C1CCCCC1)N1CC(=O)N2CCCc3ccccc3C2C1 (stereo not given),inactive,
